# High-throughput results (PubChem BioAssay)
# Many of the other results were omitted from the sample, so hits are more common in it than they were.
# Giardia FBPA inh-1: qHTS Assay for Inhibitors of Fructose-1,6-bisphosphate Aldolase from Giardia Lamblia; A8B2U2; purified Giardia FBPA; Potency, µM (titrated, usually from 59.6 µM), for inactives: at the top dose activity, negative = inhibition, actives largely listed as inhibitors; 290,000 tested, 0.71% active; AID 2451, 2010; also: potency is read from the fitted curve at half-maximal effect; % is scaled to controls: 0 for no effect and ±100 for the full control effect; nearly all actives have a fitted effect of over 55% in size
# Target sequence (A8B2U2 whole entry, looked up): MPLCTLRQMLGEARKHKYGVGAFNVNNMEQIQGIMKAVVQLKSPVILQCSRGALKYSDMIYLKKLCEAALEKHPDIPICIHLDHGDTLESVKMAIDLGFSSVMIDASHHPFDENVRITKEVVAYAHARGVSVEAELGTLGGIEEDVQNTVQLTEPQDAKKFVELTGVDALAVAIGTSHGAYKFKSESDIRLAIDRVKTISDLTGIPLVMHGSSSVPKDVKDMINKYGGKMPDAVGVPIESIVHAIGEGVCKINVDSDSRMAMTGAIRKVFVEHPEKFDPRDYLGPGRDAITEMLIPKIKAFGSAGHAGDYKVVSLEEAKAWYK
#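 40 nM FBPA preincubated 10 min at RT with compound (up to 57.5 uM final), then substrate plus GAPDH/TPI/NAD/arsenate coupling and diaphorase/resazurin added. Fluorescence read after 20 min at RT, 525/598 nm.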
# CHX counter: Cycloheximide Counterscreen for Small Molecule Inhibitors of Shiga Toxin; 300,000 tested, 12% active; AID 2314, 2010; cell reporter, cycloheximide protein synthesis inhibition counterscreen; max response, %; in the data active = max response mostly above about 13%, no sharp cut-off; inactive = mostly below about 14%; also: read at 38.3 µM for the half of the compounds with a filed dose; 0% is about no effect
# TbPYK inhibitor: qHTS of Trypanosoma Brucei Inhibitors. Potency, µM (doses to about 76.8 µM), inactives show at the highest dose activity, negative = inhibition, actives largely listed as inhibitors. 410,000 tested, 0.12% active. TbPYK enzyme, Kinase-Glo Plus ATP luminescence, 45 min; also: potency is read from the fitted curve at half-maximal effect; % is scaled to controls: 0 for no effect and ±100 for the full control effect; nearly all actives have a fitted effect of over 50% in size
#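 Activity of T. brucei pyruvate kinase was followed by Kinase-Glo Plus luminescence after the enzyme reacted 45 min at room temperature with 130 uM ADP (final) and substrate. Test compounds were added before ADP at multiple concentrations.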
# LmPK inhibitor: qHTS Assay for Inhibitors of Leishmania Mexicana Pyruvate Kinase (LmPK); purified LmPK, Kinase-Glo ATP luminescence, 1 h; Potency, µM (series often up to 57.5 µM), inactives show at the top dose activity change, negative = inhibition, usual class: inhibitors; 290,000 tested, 0.37% active; also: potency is read from the fitted curve at half-maximal effect; % is scaled to controls: 0 for no effect and ±100 for the full control effect
# Target sequence (Q27686 whole entry, looked up): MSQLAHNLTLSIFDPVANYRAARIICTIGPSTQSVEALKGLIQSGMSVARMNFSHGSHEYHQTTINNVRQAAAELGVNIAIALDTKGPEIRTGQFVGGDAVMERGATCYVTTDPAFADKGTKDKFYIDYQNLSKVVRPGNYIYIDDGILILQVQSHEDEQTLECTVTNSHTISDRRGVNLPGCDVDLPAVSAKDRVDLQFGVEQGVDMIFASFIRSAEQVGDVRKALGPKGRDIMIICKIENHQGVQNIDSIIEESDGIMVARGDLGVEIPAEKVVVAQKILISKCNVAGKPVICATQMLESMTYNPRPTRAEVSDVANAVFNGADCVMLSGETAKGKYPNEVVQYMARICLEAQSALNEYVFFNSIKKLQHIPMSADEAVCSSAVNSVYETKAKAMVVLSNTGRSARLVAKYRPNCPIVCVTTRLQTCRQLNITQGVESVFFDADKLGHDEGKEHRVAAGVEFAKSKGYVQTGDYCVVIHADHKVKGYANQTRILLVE
#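 0.1 nM LmPK, 0.5 mM PEP, 0.1 mM ADP; 50 mM imidazole pH 7.2, 7 mM MgCl2, 50 mM KCl; 1 h RT. Kinase-Glo luminescence readout, normalized to no-enzyme (full inhibition) and uninhibited wells.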
# Shiga inhibitor: A qHTS for Small Molecule Inhibitors of Shiga Toxin; 290,000 tested, 9.2% active; Vero cells, Shiga toxin protein synthesis inhibition reporter; inhibition, % at 38.7 µM; in the data active = inhibition mostly above about 28%, no sharp cut-off; inactive = mostly below about 43%; also: 0% is about no effect
# Sm TGR inh: qHTS Assay for the Inhibitors of Schistosoma Mansoni Peroxiredoxins; Schistosoma mansoni thioredoxin glutathione reductase (TGR), Q962Y6; purified TGR, DTNB reduction, TNB absorbance 405 nm; Potency, µM (titrated, usually from 114 µM), for inactives: at the highest dose activity change, negative = inhibition, hits mostly inhibitors; 360,000 tested, 3% active; also: potency is read from the fitted curve at half-maximal effect; % is scaled to controls: 0 for no effect and ±100 for the full control effect; nearly all actives have a fitted effect of over 60% in size
#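 TGR 20 nM + NADPH 100 uM (dispensed conc.), cpd preinc 15 min RT; start with NADPH (500 uM addition) then DTNB (15 mM addition). Kinetic TNB absorbance, 405 nm filter. Four-parameter Hill fit across titration.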
# Giardia growth: qHTS Assay for Inhibitors of Fructose-1,6-bisphosphate Aldolase from Giardia Lamblia: Giardia lamblia growth inhibition; 1,500 tested, 5% active; Giardia lamblia trophozoite growth inhibition; shares compounds with Giardia FBPA inh-1; Potency, µM (doses to about 57.5 µM), for the others: top-dose activity change, negative = inhibition, actives largely listed as inhibitors;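 also: potency is read from the fitted curve at half-maximal effect; trophozoites exposed to compound for 48 h at 37 °C; % is scaled to controls: 0 for no effect and ±100 for the full control effect; nearly all actives have a fitted effect of over 70% in size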
# Mammal cell tox: qHTS Assay for Inhibitors of Fructose-1,6-bisphosphate Aldolase from Giardia Lamblia: Mammalian cellular toxicity | Potency, µM (doses to about 57.5 µM), without a hit: at the highest dose viability change, negative = toxicity, usual class: inhibitors | 1,500 tested, 4% active | AID 2786, 2010 | mammalian cell viability counter-screen, qHTS | shares compounds with Giardia FBPA inh-1;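 also: Chinese hamster ovary cells used as mammalian cytotoxicity surrogate; viability measured as cellular ATP by luminescence; potency is read from the fitted curve at half-maximal effect; compound exposure lasted 48 h before reading; % is scaled to controls: 0 for no effect and ±100 for the full control effect; nearly all actives have a fitted effect of over 60% in size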
# Giardia FBPA inh-2: qHTS Assay for Inhibitors of Fructose-1,6-bisphosphate Aldolase from Giardia Lamblia: Primary screen confirmation | purified Giardia aldolase enzyme activity, qHTS | 1,500 tested, 5% active | shares compounds with Giardia FBPA inh-1 | Potency, µM (highest dose often 57.5 µM), for the others: at the highest dose activity change, negative = inhibition, usual class: inhibitors; also: potency is read from the fitted curve at half-maximal effect; % is scaled to controls: 0 for no effect and ±100 for the full control effect; nearly all actives have a fitted effect of over 45% in size
# Rabbit aldolase: qHTS Assay for Inhibitors of Fructose-1,6-bisphosphate Aldolase from Giardia Lamblia: Rabbit FBPA Selectivity; 1,500 tested, 4% active; Rabbit muscle FBPA enzyme inhibition, selectivity counter-screen; shares compounds with Giardia FBPA inh-1; Potency, µM (doses to about 57.5 µM), for inactives: at the top dose activity, negative = inhibition, actives largely listed as inhibitors; also: potency is read from the fitted curve at half-maximal effect; % is scaled to controls: 0 for no effect and ±100 for the full control effect; nearly all actives have a fitted effect of over 60% in size
# GAPDH counter: qHTS Assay for Inhibitors of Fructose-1,6-bisphosphate Aldolase from Giardia Lamblia: Coupling assay counterscreen confirmation | GAPDH coupling enzyme counterscreen, biochemical, qHTS | 1,500 tested, 6% active | shares compounds with Giardia FBPA inh-1 | Potency, µM (titrated, usually from 57.5 µM), without a hit: at the top dose activity change, negative = inhibition, actives largely listed as inhibitors | AID 2795, 2010; also: potency is read from the fitted curve at half-maximal effect; % is scaled to controls: 0 for no effect and ±100 for the full control effect; nearly all actives have a fitted effect of over 55% in size
# An asterisk follows results filed as active; ? = inconclusive; . = not tested or not shown; ! = not confirmed by another sample; [ ] = another dose, or the depositor's remark. Unless noted, calls follow the shape of the dose curve; as a rule, active = well fitted curve in the direction sought with a large enough effect; inconclusive = small, poorly fitted or top-dose-only effect, or another doubt; inactive = no such curve, though single readings can be large; an effect the other way counts as inactive or inconclusive.
SMILES,Giardia FBPA inh-1,CHX counter,TbPYK inhibitor,LmPK inhibitor,Shiga inhibitor,Sm TGR inh,Giardia growth,Mammal cell tox,Giardia FBPA inh-2,Rabbit aldolase,GAPDH counter
O=C1NC(=O)C(c2ccccc2[N+](=O)[O-])=C1Nc1ccc(O)c(Cl)c1,25µM*!,8,-10%,1%,10,7.1µM*,-16%,-4%,?,?,-19%
CCC(Nc1ccc(-c2nc(-c3cccnc3)no2)cc1[N+](=O)[O-])c1ccccc1 (stereo not drawn),.,.,2%,.,.,-5%,.,.,.,.,.
COc1cc(/C=C2/C(=N)N3C=CSC3=NC2=O)ccc1OCCCOc1c(C)cccc1C,2%,-2,-15%,0%,35,0%,.,.,.,.,.
CC(C)(C)c1ccc(Cn2nnc3c(=O)[nH]c(C4CCCN(C(=O)c5cccs5)C4)nc32)cc1 (stereo not drawn),-9%,-4,-4%,8%,2,9%,.,.,.,.,.
CC(C(=O)Nc1ccccc1C(F)(F)F)N1CCN(C)CC1 (stereo not drawn),16µM*,0,3%,3%,.,-2%,-7%[10.4 µM],9%,4%,-3%,13%
CCN(CC)S(=O)(=O)c1ccc(C)c(NC(=O)CN2CCN(Cc3ccccc3)CC2)c1,20µM*,-7,22%,-2%,3,5%,-11%[10.4 µM],-28%,2%,-1%,8%
CNC(=O)c1c(C)[nH]c(=S)c(C#N)c1-c1ccco1,13µM*,0,7.9µM*,29%,8,32µM*,3%[10.4 µM],15%,6%,1%,13%
COc1ccc2nc(N(Cc3cccnc3)C(=O)COc3ccccc3)sc2c1,.,.,-4%,.,.,-1%,.,.,.,.,.
CCN(CC)c1ccc(N=Cc2c(C)[nH]c3ccccc23)cc1,?,-1,-6%,2%,-2,-34%,5%[38.3 µM],-22%,?,?,?
COc1ccc(C(=O)OCC(=O)NCCc2ccc(F)cc2)cc1S(=O)(=O)N1CCOCC1,.,.,1%,.,.,.,.,.,.,.,.
CN(C)C(=S)SSC(=S)N(C)C,40µM*,23*,4.5µM*,1%,12,-33%,14µM*,4.5µM*,?,?,40µM*
COCCn1c(-c2cccs2)csc1=Nc1cccnc1,?,2,?,-8%,-28,-25%,.,.,.,.,.
COc1ccc(C(=O)NNC(=O)c2ccc(S(=O)(=O)N3CCOCC3)cc2)cc1,3%,-4,2%,-2%,-6,18%,.,.,.,.,.
CCC1CCC2(CC1)NNC(=S)NN2,13µM*,9,-10%,-5%,21,-10%,-11%[10.4 µM],6%,-6%,2%,5%
O=C(NNc1cccc(Cl)n1)C(F)(F)F,20µM*,8,-1%,10%,15,7%,?,9%,-13%,-2%,1%
Cc1nn(CC2CC2)c(=O)n1-c1ccccc1F,6%,2,3%,7%,20,1%,.,.,.,.,.
Cc1cccc(CN2CCN(C3CN(Cc4ccc(F)cc4)S(=O)(=O)C3)CC2)c1 (stereo not drawn),.,.,-4%,.,.,.,.,.,.,.,.
CN(CCC#N)C(=S)NC(=O)c1ccc(S(=O)(=O)N2CCOCC2)cc1,16µM*,0,-13%,3%,-9,-12%,8%,-1%,6%,9%,15%
Nc1nc(=S)c2ncn([C@H]3O[C@@H](CO)[C@@H](O)[C@@H]3O)c2[nH]1,5.6µM*,.,.,.,.,.,-2%[19.1 µM],5µM*,-3%[28.7 µM],-3%[28.7 µM],-2%[28.7 µM]
O=C(CNC(=O)c1cccs1)OCC(=O)c1ccc([N+](=O)[O-])cc1,2%,2,0%,9%,48,25%,.,.,.,.,.
C=CCSc1n[nH]c(-c2cccs2)n1,13µM*,9,-16%,1%,56,3%,-22%,6%,3%,-1%,3%
Cc1cc(Br)cn2c(CC(C)(C)C)c(-c3cccc(Cl)c3)nc12,.,.,6%,.,.,.,.,.,.,.,.
COc1cc(OC)c(OC)cc1CN1CCCC(C(=O)N2CCCC2)C1 (stereo not drawn),28µM*,-1,0%,5%,-4,-23%,26%,4%,2%,2%,7%
COc1cccc(NC(=O)CN(C)CC(=O)Nc2ccc(C)cc2Cl)c1,14µM*,2,18%,-1%,-5,-9%,-27%,16%,-2%,5%,6%
Cc1cc(C)c(-n2[nH]nnc2=S)c(C)c1,14µM*,-1,?,1%,-5,2%,8%[10.4 µM],14%,5%,6%,10%
SMILES,Giardia FBPA inh-1,CHX counter,TbPYK inhibitor,LmPK inhibitor,Shiga inhibitor,Sm TGR inh,Giardia growth,Mammal cell tox,Giardia FBPA inh-2,Rabbit aldolase,GAPDH counter
CCCCC1=CC2=C(OC(C)=O)C(=O)C(C)(OC(=O)C3CCCC3)C(=O)C2=CO1 (stereo not drawn),-22%,.,.,.,.,.,.,.,.,.,.
Cc1cn2c(=O)cc(COC(=O)c3cccc(NC(=O)c4ccccc4C)c3)nc2s1,.,.,2%,.,.,5%,.,.,.,.,.
CC1=NN(c2nc3ccccc3[nH]2)C(=O)C1Cc1ccccc1 (stereo not drawn),18µM*,11,-5%,-1%,19,5%,-21%,?,23%,6%,9%
Cc1ccc(S(=O)(=O)NCCc2cn3ccsc3n2)c(C)c1,.,.,1%,.,.,-7%,.,.,.,.,.
Cc1cc2cc(C(c3nnnn3CC3CCCO3)N3CCCc4ccccc43)c(=O)[nH]c2cc1C (stereo not drawn),4µM*,12*,-1%,-5%,13,?,1%,-5%,-13%,-3%,-19%
Cc1cc(NCc2ccncc2)ccc1Br,22µM*,13,1%,-3%,16,-6%,26%,-6%,-5%,-6%,2%
